# From PubChem BioAssay (NCATS)
# Records with an inconclusive call do not appear. Active and inactive are the calls of the source. Calls come from the whole dose curve; as a rule, active = well fitted curve in the direction sought with a large enough effect; inconclusive = small, poorly fitted or top-dose-only effect, or another doubt; inactive = no such curve, though single readings can be large; an effect the other way counts as inactive or inconclusive.
# Key:
# [1] = Quantitative High-Throughput drug screen in 47 multiple myeloma cell lines against the NCATS MIPE library collection: Karpas417_ECACC cell viability assay (AID 1918961); details: Karpas417 myeloma viability, CellTiter-Glo ATP luminescence, 48 h; viability (% of DMSO): at 45.8 µM (top of the series); note: potency is the fitted concentration of half-maximal effect
# Method in brief: (§1)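 Approved and investigational drugs from MIPE 4.0 were added by pin tool to 500 cells per well. After 48 hours at 37C, ATP-based CellTiter-Glo luminescence indicated remaining viability.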
# [2] = Quantitative High-Throughput drug screen in 47 multiple myeloma cell lines against the NCATS MIPE library collection: JIM3_ECACC cell viability assay (AID 1918963; note: nearly all actives have a fitted effect of over 35% in size; note: potency is the fitted concentration of half-maximal effect)
# Method in brief: (§2)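 Viability readout: CellTiter-Glo luminescence following 5 min room-temperature incubation with reagent. Prior exposure: 48 h, 37C, humidified 5% CO2, 500 cells per well.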
# [3] = Quantitative High-Throughput drug screen in 47 multiple myeloma cell lines against the NCATS MIPE library collection: JIM1_ECACC cell viability assay (AID 1918964; note: potency is the fitted concentration of half-maximal effect)
# Method in brief: (§3)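 We plated 500 myeloma cells per well, pinned in MIPE 4.0 compounds, and incubated for 48 hours at 37C. ATP was then quantified with CellTiter-Glo, with DMSO and media-only wells defining 100% and 0%.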
# [4] = Quantitative High-Throughput drug screen in 47 multiple myeloma cell lines against the NCATS MIPE library collection: INA6_PLB cell viability assay (AID 1918965; note: nearly all actives have a fitted effect of over 55% in size; note: potency is the fitted concentration of half-maximal effect)
# Method in brief: as §1
# [5] = Quantitative High-Throughput drug screen in 47 multiple myeloma cell lines against the NCATS MIPE library collection: JJN3_DSMZ cell viability assay (AID 1918966; note: nearly all actives have a fitted effect of over 50% in size; note: potency is the fitted concentration of half-maximal effect)
# Method in brief: as §3
# [6] = Quantitative High-Throughput drug screen in 47 multiple myeloma cell lines against the NCATS MIPE library collection: H1112_PLB cell viability assay (AID 1918967; note: nearly all actives have a fitted effect of over 30% in size; note: potency is the fitted concentration of half-maximal effect)
# Method in brief: as §3
# [7] = Quantitative High-Throughput drug screen in 47 multiple myeloma cell lines against the NCATS MIPE library collection: Karpas25_ECACC cell viability assay (AID 1918968; note: nearly all actives have a fitted effect of over 35% in size; note: potency is the fitted concentration of half-maximal effect)
# Method in brief: as §3
# [8] = Quantitative High-Throughput drug screen in 47 multiple myeloma cell lines against the NCATS MIPE library collection: KMS12BM_JCRB cell viability assay (AID 1918971); note: potency is the fitted concentration of half-maximal effect; nearly all actives have a fitted effect of over 35% in size
# Method in brief: as §1
# [9] = Quantitative High-Throughput drug screen in 47 multiple myeloma cell lines against the NCATS MIPE library collection: KMS12PE_JCRB cell viability assay (AID 1918972); note: nearly all actives have a fitted effect of over 30% in size; note: potency is the fitted concentration of half-maximal effect
# Method in brief: as §1
# [10] = Quantitative High-Throughput drug screen in 47 multiple myeloma cell lines against the NCATS MIPE library collection: KMS20_JCRB cell viability assay (AID 1918973); note: potency is the fitted concentration of half-maximal effect; nearly all actives have a fitted effect of over 45% in size
# Method in brief: as §3
# [11] = Quantitative High-Throughput drug screen in 47 multiple myeloma cell lines against the NCATS MIPE library collection: MMM1_PLB cell viability assay (AID 1918976); note: potency is the fitted concentration of half-maximal effect; nearly all actives have a fitted effect of over 35% in size
# Method in brief: (§4)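 MIPE 4.0 approved/investigational drugs; 500 cells/well; 48 h 37 °C humidified 5% CO2; CTG luminescence readout; DMSO = 100%, media = 0% viability.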
# [12] = Quantitative High-Throughput drug screen in 47 multiple myeloma cell lines against the NCATS MIPE library collection: NCIH929_DSMZ cell viability assay (AID 1918978); note: nearly all actives have a fitted effect of over 35% in size; note: potency is the fitted concentration of half-maximal effect
# Method in brief: as §4
# [13] = Quantitative High-Throughput drug screen in 47 multiple myeloma cell lines against the NCATS MIPE library collection: OCIMY1_PLB cell viability assay (AID 1918979); note: nearly all actives have a fitted effect of over 35% in size; note: potency is the fitted concentration of half-maximal effect
# Method in brief: as §4
# [14] = Quantitative High-Throughput drug screen in 47 multiple myeloma cell lines against the NCATS MIPE library collection: MM1S_ATCC cell viability assay (AID 1918980); note: potency is the fitted concentration of half-maximal effect; nearly all actives have a fitted effect of over 45% in size
# Method in brief: as §4
# [15] = Quantitative High-Throughput drug screen in 47 multiple myeloma cell lines against the NCATS MIPE library collection: KHM11_PLB cell viability assay (AID 1918962); note: nearly all actives have a fitted effect of over 35% in size; note: potency is the fitted concentration of half-maximal effect
# Method in brief: as §2
# [16] = Quantitative High-Throughput drug screen in 47 multiple myeloma cell lines against the NCATS MIPE library collection: KMS27_JCRB cell viability assay (AID 1918970); details: KMS27 myeloma cells, CellTiter-Glo ATP viability, 48 h; viability (% of DMSO): at 45.8 µM (top of the series); note: nearly all actives have a fitted effect of over 30% in size; note: potency is the fitted concentration of half-maximal effect
# Method in brief: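 ATP-based viability (CellTiter-Glo luminescence) is measured in cells treated 48 h with approved and investigational drugs at 37 °C. Controls are DMSO-only wells for full viability and media-only wells for none.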
# [17] = Quantitative High-Throughput drug screen in 47 multiple myeloma cell lines against the NCATS MIPE library collection: KMS26_JCRB cell viability assay (AID 1918975); note: nearly all actives have a fitted effect of over 45% in size; note: potency is the fitted concentration of half-maximal effect
# Method in brief: as §1
# [18] = Quantitative High-Throughput drug screen in 47 multiple myeloma cell lines against the NCATS MIPE library collection: KMS21BM_JCRB cell viability assay (AID 1918974); details: ATP luminescence, 48 h; viability: at 45.8 µM (top of the series)
# Method in brief: as §3
# [19] = Quantitative High-Throughput drug screen in 47 multiple myeloma cell lines against the NCATS MIPE library collection: MOLP8_DSMZ cell viability assay (AID 1918977); note: nearly all actives have a fitted effect of over 45% in size; note: potency is the fitted concentration of half-maximal effect
# Method in brief: as §4
smiles,measurement,setting,value
CN(C(Cc1ccc(OS(=O)(=O)c2cccc3cnccc23)cc1)C(=O)N1CCN(c2ccccc2)CC1)S(=O)(=O)c1cccc2cnccc12 (stereo unspecified),Potency,[1],4.18 µM (active)
same,Potency,[2],6.62 µM (active)
same,Potency,[3],1.87 µM (active)
same,Potency,[4],3.72 µM (active)
same,Potency,[5],5.9 µM (active)
same,Potency,[6],8.33 µM (active)
same,Potency,[7],11.8 µM (active)
same,Potency,[8],10.5 µM (active)
same,Potency,[9],5.26 µM (active)
same,Potency,[10],2.64 µM (active)
same,Potency,[11],5.9 µM (active)
same,Potency,[12],16.6 µM (active)
same,Potency,[13],7.43 µM (active)
same,Potency,[14],5.26 µM (active)
O=C1CCCC(=O)C1C(=O)c1ccc(C(F)(F)F)cc1[N+](=O)[O-],Potency,[1],inactive
same,Potency,[15],inactive
same,Potency,[2],inactive
same,Potency,[4],inactive
same,Potency,[5],inactive
same,Potency,[6],inactive
same,Potency,[7],inactive
same,Potency,[16],inactive
same,Potency,[8],0.166 µM (active)
same,Potency,[12],inactive
same,Potency,[13],inactive
same,Potency,[14],18.7 µM (active)
Nc1nc(Cl)nc2c1ncn2[C@@H]1O[C@H](CO)[C@@H](O)[C@H]1F,Potency,[15],0.0148 µM (active)
same,Potency,[2],0.418 µM (active)
same,Potency,[4],0.0148 µM (active)
same,Potency,[5],0.372 µM (active)
same,Potency,[7],0.526 µM (active)
same,Potency,[9],0.833 µM (active)
same,Potency,[10],0.0264 µM (active)
same,Potency,[11],2.09 µM (active)
same,Potency,[12],0.0332 µM (active)
FC(F)(F)c1ccc(C=Cc2nc(COc3ccc(CCCCn4ccnn4)cc3)co2)cc1,Potency,[2],0.332 µM (active)
same,Potency,[3],0.0074 µM (active)
same,Potency,[4],0.0132 µM (active)
same,Potency,[5],inactive
same,viability (% of DMSO),[16],74.6% (active)
same,Potency,[8],0.0526 µM (active)
same,Potency,[17],0.0019 µM (active)
same,Potency,[12],0.0235 µM (active)
CCC[C@H](N[C@@H](C)C(=O)N1[C@@H]2CCCC[C@H]2C[C@H]1C(=O)O)C(=O)OCC,Potency,[2],14.8 µM (active)
same,Potency,[4],inactive
same,Potency,[6],inactive
same,Potency,[16],14.8 µM (active)
same,Potency,[18],inactive
same,Potency,[19],inactive
same,Potency,[12],inactive
same,Potency,[14],20.9 µM (active)
Cc1cnc(CNC(=O)c2c(=O)c3ccc(N4CCCN(C)CC4)nc3n3c2sc2ccccc23)cn1,Potency,[15],inactive
same,Potency,[4],2.57 µM (active)
same,Potency,[7],inactive
same,Potency,[16],inactive
same,Potency,[8],0.323 µM (active)
same,Potency,[17],12.9 µM (active)
same,Potency,[11],9.11 µM (active)
same,Potency,[14],2.88 µM (active)
COc1ccc2nc3cc(Cl)ccc3c(Nc3cc(CN4CCCC4)c(O)c(CN4CCCC4)c3)c2n1,Potency,[15],20.9 µM (active)
same,Potency,[4],7.43 µM (active)
same,Potency,[6],18.7 µM (active)
same,Potency,[7],14.8 µM (active)
same,Potency,[8],11.8 µM (active)
same,Potency,[10],20.9 µM (active)
same,Potency,[17],16.6 µM (active)
same,Potency,[11],14.8 µM (active)
same,Potency,[19],16.6 µM (active)
same,Potency,[12],18.7 µM (active)
same,Potency,[14],20.9 µM (active)
COC1CCC(C(=O)c2ccc3nc4c(cc3c2)CCCO4)CC1 (stereo unspecified),Potency,[15],9.35 µM (active)
same,Potency,[2],14.8 µM (active)
same,Potency,[4],13.2 µM (active)
same,Potency,[5],20.9 µM (active)
same,Potency,[16],18.7 µM (active)
same,Potency,[8],20.9 µM (active)
same,Potency,[9],14.8 µM (active)
same,Potency,[17],23.5 µM (active)
same,Potency,[11],2.64 µM (active)
same,Potency,[12],23.5 µM (active)
same,Potency,[14],20.9 µM (active)
CC(C)c1c(C(=O)Nc2ccccc2)c(-c2ccccc2)c(-c2ccc(F)cc2)n1CC[C@H](O)C[C@@H](O)CC(=O)O,Potency,[15],18.7 µM (active)
same,Potency,[2],14.8 µM (active)
same,Potency,[4],8.33 µM (active)
same,Potency,[7],11.8 µM (active)
same,Potency,[16],4.69 µM (active)
same,Potency,[8],13.2 µM (active)
same,Potency,[9],6.62 µM (active)
same,Potency,[11],8.33 µM (active)
same,Potency,[13],inactive
same,Potency,[14],16.6 µM (active)
Cc1ccc(NC(=O)c2cccc(N(C)C)c2)cc1NC(=O)c1ccc(O)cc1,Potency,[15],13.2 µM (active)
same,Potency,[4],16.6 µM (active)
same,Potency,[5],23.5 µM (active)
same,Potency,[6],0.166 µM (active)
same,Potency,[7],0.118 µM (active)
same,Potency,[16],1.05 µM (active)
same,Potency,[8],7.43 µM (active)
same,Potency,[12],0.118 µM (active)
same,Potency,[13],inactive
same,Potency,[14],0.418 µM (active)
Cc1cccc2c1CC[C@H](CN1CCC(c3c(Cl)cccc3Cl)CC1)C[C@@H]2O,Potency,[15],20.9 µM (active)
same,Potency,[2],14.8 µM (active)
same,Potency,[4],18.7 µM (active)
same,Potency,[8],16.6 µM (active)
same,Potency,[10],20.9 µM (active)
same,Potency,[11],18.7 µM (active)
Cc1cnc(-c2cc(N3CCN(C(=O)CCS(C)(=O)=O)CC3)ncc2Cl)c(C)c1,Potency,[2],inactive
same,Potency,[4],18.7 µM (active)
same,Potency,[5],inactive
same,Potency,[6],inactive
CN1N=C(N)c2cn([C@@H]3O[C@H](COP(=O)(O)O)[C@@H](O)[C@@H]3O)c3ncnc1c23,Potency,[15],0.372 µM (active)
same,Potency,[2],0.469 µM (active)
same,Potency,[5],2.96 µM (active)
same,Potency,[6],0.526 µM (active)
same,Potency,[7],0.372 µM (active)
same,Potency,[8],6.62 µM (active)
same,Potency,[10],1.32 µM (active)
same,Potency,[17],0.0132 µM (active)
same,Potency,[11],0.469 µM (active)
same,Potency,[12],0.0469 µM (active)
same,Potency,[14],1.18 µM (active)
CN1C(=O)C[C@H](C(=O)N[C@@H](Cc2cnc[nH]2)C(=O)N2CCC[C@@H]2C(N)=O)NC1=O,Potency,[15],inactive
same,Potency,[6],inactive
same,Potency,[8],16.6 µM (active)
same,Potency,[9],inactive
same,Potency,[17],inactive
same,Potency,[11],4.69 µM (active)
CCCCC(C)(C)[C@H](O)C=C[C@H]1[C@H](O)CC(=O)[C@H]1CC=CCCCC(=O)O,Potency,[2],20.9 µM (active)
same,Potency,[3],inactive
same,Potency,[4],23.5 µM (active)
same,Potency,[16],inactive
same,Potency,[8],18.7 µM (active)
same,Potency,[17],16.6 µM (active)
same,Potency,[11],16.6 µM (active)
same,Potency,[12],18.7 µM (active)
same,Potency,[14],14.8 µM (active)
Cc1cc(OCCCS(C)(=O)=O)cc(C)c1-c1cccc(COc2ccc3c(c2)OC[C@H]3CC(=O)O)c1,Potency,[2],14.8 µM (active)
same,Potency,[3],inactive
same,Potency,[5],11.8 µM (active)
same,Potency,[6],20.9 µM (active)
same,Potency,[8],13.2 µM (active)
same,Potency,[9],5.26 µM (active)
same,Potency,[17],inactive
same,Potency,[11],14.8 µM (active)
same,Potency,[12],20.9 µM (active)
